Test results published in PubChem BioAssay (NCI).
About 83,000 compounds went through this panel and 20% of them were active in at least one assay; those are over-represented in the sample as a whole.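 Single-concentration screen, 48 h exposure, 96-well plates. Endpoint: percent growth. Below 10 = active.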 Calls of active or inactive are those of the source.

System: HL-60(TB) leukemia
Assay: NCI-60 one-dose screen, 48 h (100 = growth as untreated, 0 = no growth, -100 = all killed)
Settings: 10 µM unless noted

Row | SMILES | growth
1 | CC(=O)Oc1ccc(CCN2C(=O)CSC2=S)cc1 | 57% (inactive)
2 | COc1cc(C(=O)c2cc(C(C)=O)c3c(C)cccn23)cc(OC)c1OC | 88.9% (inactive)
3 | O=C(CN1C(=O)S/C(=C\c2ccccc2)C1=O)Nc1ccc(C(=O)/C=C/c2cc3ccccc3nc2Cl)cc1 | 80.2% (inactive)
4 | O=C(N/N=C\c1ccc(F)cc1)c1ccc2nc(-c3ccc(Br)cc3)[nH]c2c1 | 78.8% (inactive)
5 | CC(C)(O)c1cncc(-c2ccc3ncnc(N4CCc5cc(F)c(Cl)cc54)c3c2)c1 | 1.38% (active)
6 | CC(Nc1c(C#N)cnc2ccc(-c3cnc(N)nc3)cc12)c1ccccc1 (centres undefined) | 20.1% (inactive)
7 | CCN1CCN(Cc2cn(-c3ccc(S(N)(=O)=O)cc3)nn2)CC1 | 110% (inactive)
8 | Cc1ccc(-c2nc(SCC(=O)c3ccccc3)nc(Nc3ccc(S(N)(=O)=O)cc3)c2C#N)cc1 | 95.9% (inactive)
9 | COc1cc(/C=N/n2cnc3oc(-c4ccccc4)cc3c2=N)cc(CN2CCN(C)CC2)c1O | 110% (inactive)
10 | O=S(=O)(NCCCNc1nccc(-c2[nH]c(-c3ccccc3)nc2-c2ccc(Cl)c(O)c2)n1)c1cccc(F)c1 | 35.6% (inactive)
11 | CN1C(=O)/C(=C/C=C/c2ccco2)SC1=S | 99.6% (inactive)
12 | CCCCOc1ccc(S(=O)(=O)N2CCN(c3nc(C)cc(N4CCOCC4)n3)CC2)cc1 | 20.3% (inactive)
13 | CN(C)C(=O)C1=NC(CO)C(=O)N(c2ccc(Cl)cc2)N1 (centres undefined) | 110% (inactive)
14 | N#C/C(=N\Nc1ccc(F)cc1)C(=O)Nc1cc(-c2ccccc2)nn1-c1ccccc1 | 3.54% (active)
15 | COc1ccc(C2CC(c3cccc(Nc4nc(Cl)nc5cc(OC)c(OC)cc45)c3)=Nc3c(N)nc(N)nc3N2)cc1 (centres undefined) | 47.4% (inactive)
16 | CC(=O)Nc1cccc(-n2cnc3cc(-c4ccc(O)cc4)ccc32)c1 | 6.68% (active)
17 | CCn1c(SCC(=O)Nc2cccc(C(=O)/C=C/c3ccc(C)cc3)c2)nc2ccccc2c1=O | 92% (inactive)
18 | NC(N)=Nc1ccc(Nc2cccc(Oc3ccc(Cl)c(C(F)(F)F)c3)c2)cn1 | -67.4% (active)
19 | C=CCn1c(SCC(=O)Nc2cccc(C(=O)/C=C/c3ccc(Cl)cc3)c2)nc2ccccc2c1=O | 103% (inactive)
20 | COc1ccc([C@H]2[C@H](O)C(=O)N2c2cc(OC)c(OC)c(OC)c2)cc1F | -13% (active)

Row | SMILES | growth
21 | Cc1csc(/N=C(N)/N=C(\N)c2cccs2)n1 | 111% (inactive)
22 | CCCCCc1ccc(S(=O)(=O)Nc2cccc(-c3csc(NC(=O)CNCCN(C)C)n3)c2)cc1 | 63% (inactive)
23 | COCCOc1ccc2ncc(C#Cc3cncc(C(=O)Nc4ccc(CN5CCN(C)CC5)c(C(F)(F)F)c4)c3)n2n1 | 16.7% (inactive)
24 | Cc1ccc(Cc2cnc(NC(=O)/C(C#N)=C/c3ccc(-c4ccc(Cl)cc4)o3)s2)cc1 | 88.5% (inactive)
25 | Cc1ccc(C2=Nn3c(nnc3-c3ccccc3)SC2)cc1 | 7.74% (active)
26 | COc1ccccc1NC1=C(Cl)C(=O)c2nc(C)ccc2C1=O | -48% (active)
27 | CC(=O)O[C@@H]1C(=O)N(c2cnccn2)[C@H]1c1ccccc1[N+](=O)[O-] | -30.4% (active)
28 | CN1c2ccccc2Sc2cc(C=C(C#N)C#N)ccc21 | 92.6% (inactive)
29 | O=c1/c(=C\c2ccc(-c3ccccc3)o2)sc2nc(-c3ccccc3)nn12 | 107% (inactive)
30 | Cc1nc(-c2ccccc2O)ccc1C(=O)N=Nc1c(O)[nH]c2ccc(Br)cc12 | 114% (inactive)
31 | C/C(=N\NC(=O)/C=C/CC(=O)O)c1nnn(-c2ccc([N+](=O)[O-])cc2)c1C | 98% (inactive)
32 | O=C(CCCCCCN1CC(=O)N2[C@@H](c3ccc(Cl)c(F)c3)c3[nH]c4ccccc4c3C[C@H]2C1=O)NO | 85.1% (inactive)
33 | C[C@H]1OCC2(CCN(c3cnc(C(=O)Nc4cc(F)cc5cccnc45)cn3)CC2)[C@H]1N | 18.9% (inactive)
34 | COc1cc(NC2=C(Cl)C(=O)c3nc(C)ccc3C2=O)cc(OC)c1 | -13.4% (active)
35 | O=S(=O)(NCCNc1nccc(-n2cnc3ccccc32)n1)c1ccc(Cl)cc1 | 113% (inactive)
36 | Oc1ccc(CSc2nnc(-c3ccc(Br)cc3)o2)c2cccnc12 | 23% (inactive)
37 | COc1ccccc1/C=C/C(=O)c1nnn(-c2ccc(C(=O)O)cc2)c1C | 83.2% (inactive)
38 | CC1=NC2=NN3C(=NN2C(c2ccccc2)=C1)N=NC(c1ccc(Br)cc1)=C3c1ccc(Br)cc1 | 115% (inactive)
39 | COC1CCN(Cc2ccc3c(NNC(=O)c4cnccn4)nc4cc(F)ccc4n23)C1 (centres undefined) | -19.4% (active)
